According to the supplement of paper PMC12494721:
Where a name gives a salt, the structure may show the parent alone.

Columns and labels:
Settings in all cases: 20 µM; incubation time: 27 h, anaerobic, 37 °C;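 for the amine columns active = adjusted P below 0.05 in both replicates with a change the same way and a mean fold change under 0.8 or over 1.25; inactive = the rest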
[1] = tested on: Clostridium sporogenes DSM 1664; assay: growth (OD595) fold change vs plate DMSO controls (fold change (ratio)); higher = more growth
In short: (§1)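 Growth is expressed as the fold change relative to the median of the DMSO control wells on each plate. Cultures in mGAM were grown anaerobically in 96-well plates for 27 h at 37 °C, shaken, and read at 595 nm. Readings were blank-subtracted, corrected for compound background with 20 µM compound solutions in water, and converted to OD with a calibration factor of 5. Fold changes above 1.5 were set to NA, and each value is the mean of 2 biological replicates.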

Escherichia coli IAI1 [2] = assay: as above
In short: as §1

[3] = tested on: Klebsiella aerogenes DSM 30053; assay: as above
In short: as §1

[4] = tested on: Ruminococcus gnavus DSM 108212; assay: as above
In short: as §1

[5] = tested on: Klebsiella aerogenes DSM 30053; assay: fold change of Histamine concentration vs plate DMSO controls (fold change (ratio)); higher = more amine produced, active = hit call of the paper (significant change in both replicates, either direction)
In short: (§2)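 Amines were quantified by LC–triple-quadrupole MS in dynamic MRM mode against external calibration curves, with drift correction within each batch. The samples were whole anaerobic mGAM cultures of four gut bacterial strains, grown for 27 h at 37 °C in 80 µL wells and extracted with cold acetonitrile/methanol with 0.1% formic acid, then centrifuged. Values are reported as fold change over DMSO controls on the same plate. The mean of 2 biological replicates is given.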

[6] = tested on: Clostridium sporogenes DSM 1664; assay: fold change of Tryptamine concentration vs plate DMSO controls (fold change (ratio)); higher = more amine produced, active = hit call of the paper (significant change in both replicates, either direction)
In short: as §2

[7] = tested on: Ruminococcus gnavus DSM 108212; assay: as above
In short: as §2

Escherichia coli IAI1 [8] = assay: fold change of Putrescine concentration vs plate DMSO controls (fold change (ratio)); higher = more amine produced, active = hit call of the paper (significant change in both replicates, either direction)
In short: as §2

[9] = tested on: Klebsiella aerogenes DSM 30053; assay: as above
In short: as §2

Escherichia coli IAI1 [10] = assay: fold change of Cadaverine concentration vs plate DMSO controls (fold change (ratio)); higher = more amine produced, active = hit call of the paper (significant change in both replicates, either direction)
In short: as §2

[11] = tested on: Klebsiella aerogenes DSM 30053; assay: as above
In short: as §2

[12] = tested on: Ruminococcus gnavus DSM 108212; assay: fold change of 2-Phenylethylamine concentration vs plate DMSO controls (fold change (ratio)); higher = more amine produced, active = hit call of the paper (significant change in both replicates, either direction)
In short: as §2

| Compound | growth [1] | growth (Escherichia coli IAI1 [2]) | growth [3] | growth [4] | fold change of Histamine concentration [5] | fold change of Tryptamine concentration [6] | fold change of Tryptamine concentration [7] | fold change of Putrescine concentration (Escherichia coli IAI1 [8]) | fold change of Putrescine concentration [9] | fold change of Cadaverine concentration (Escherichia coli IAI1 [10]) | fold change of Cadaverine concentration [11] | fold change of 2-Phenylethylamine concentration [12] |
| --- | --- | --- | --- | --- | --- | --- | --- | --- | --- | --- | --- | --- |
| CC(C)(C)NCC(O)c1ccccc1Cl (centres undefined) [Tulobuterol Hydrochloride] | 0.953 | 0.972 | 0.966 | 1.11 | 0.972 (inactive) | 1 (inactive) | 1.01 (inactive) | 1.02 (inactive) | 1.02 (inactive) | 0.993 (inactive) | 1.01 (inactive) | 1.03 (inactive) |
| CC(=O)NC1CCSC1=O (centres undefined) [Citiolone] | 1.15 | 0.993 | 1.07 | 1 | 0.819 (inactive) | 1.05 (inactive) | 1.17 (inactive) | 1.02 (inactive) | 0.93 (inactive) | 0.99 (inactive) | 1.06 (inactive) | 1.31 (inactive) |
| C[N+]1(C)CCOC(O)(c2ccc(-c3ccc(C4(O)C[N+](C)(C)CCO4)cc3)cc2)C1 (centres undefined) [Hemicholinium bromide] | 1.04 | 0.992 | 1.2 | 1.27 | 0.912 (inactive) | 1.18 (inactive) | 1.06 (inactive) | 1.01 (inactive) | 0.995 (inactive) | 0.928 (inactive) | 1.02 (inactive) | 1.07 (inactive) |
| C=CC(N)=O [Acrylamide] | 0.971 | 0.969 | 0.977 | 0.973 | 0.995 (inactive) | 1.03 (inactive) | 0.999 (inactive) | 0.967 (inactive) | 0.987 (inactive) | 1.04 (inactive) | 0.972 (inactive) | 1.03 (inactive) |
| COc1cccc(C(=O)NN(C(=O)c2cc(C)cc(C)c2)C(C)(C)C)c1C | 0.988 | 1.01 | 1.01 | 1.17 | 0.994 (inactive) | 0.948 (inactive) | 0.932 (inactive) | 1.03 (inactive) | 0.983 (inactive) | 0.968 (inactive) | 0.986 (inactive) | 0.92 (inactive) |
| CC(C)c1c(CN(C)C(C)Cc2ccccc2)n(C)n(-c2ccccc2)c1=O (centres undefined) [Famprofazone] | 1.02 | 1.15 | 1.06 | 1.05 | 0.986 (inactive) | 0.954 (inactive) | 1.06 (inactive) | 1.03 (inactive) | 1.02 (inactive) | 0.998 (inactive) | 1.01 (inactive) | 1.02 (inactive) |
| c1ccc2c(c1)ccc1c3ccccc3sc21 [Benzo[b]naphtho[2,1-d]thiophene] | 0.989 | 0.988 | 1.11 | 1.07 | 1.02 (inactive) | 0.962 (inactive) | 1.01 (inactive) | 1.01 (inactive) | 1.03 (inactive) | 0.992 (inactive) | 1.01 (inactive) | 0.99 (inactive) |
| CO/C=C(/C(=O)OC)c1ccccc1COc1cccc(C(F)(F)F)n1 | 1.04 | 1.03 | 1.05 | 0.952 | 0.977 (inactive) | 1.02 (inactive) | 0.996 (inactive) | 1.06 (inactive) | 1 (inactive) | 1 (inactive) | 1 (inactive) | 0.98 (inactive) |
| COc1ncc(F)c2nc(S(=O)(=O)Nc3c(F)cccc3F)nn12 | 1.08 | 0.984 | 1.08 | 1.15 | 0.874 (inactive) | 1.04 (inactive) | 0.984 (inactive) | 1.01 (inactive) | 0.997 (inactive) | 0.998 (inactive) | 1.03 (inactive) | 0.993 (inactive) |
| C1CCc2nnnn2CC1 [Pentylenetetrazole] | 1.14 | 0.976 | 1 | 0.873 | 0.957 (inactive) | 0.963 (inactive) | 0.836 (inactive) | 0.994 (inactive) | 0.975 (inactive) | 1.01 (inactive) | 0.998 (inactive) | 0.876 (inactive) |
| N[C@@H]1C[C@H]1c1ccccc1 [Tranylcypromine hydrochloride] | 1.05 | 0.992 | 1.03 | 1.02 | 1.1 (inactive) | 0.972 (inactive) | 0.964 (inactive) | 1.01 (inactive) | 1.03 (inactive) | 1.03 (inactive) | 0.995 (inactive) | 0.928 (inactive) |
| CCN(CC)c1nc(C)cc(OP(=S)(OC)OC)n1 | 1.04 | 1.01 | 0.98 | 1.13 | 1.01 (inactive) | 1.06 (inactive) | 1.06 (inactive) | 1.02 (inactive) | 0.969 (inactive) | 0.901 (inactive) | 1 (inactive) | 1.05 (inactive) |
| Fc1ccc([C@]2(Cn3cncn3)O[C@H]2c2ccccc2Cl)cc1 (racemic) | 0.97 | 1.01 | 0.994 | 1.04 | 0.991 (inactive) | 1.06 (inactive) | 0.967 (inactive) | 0.935 (inactive) | 0.954 (inactive) | 1.03 (inactive) | 0.982 (inactive) | 1.02 (inactive) |
| CON(C)C(=O)Nc1ccc(Cl)c(Cl)c1 | 1.07 | 1.01 | 1.01 | 1.07 | 0.924 (inactive) | 1.02 (inactive) | 0.969 (inactive) | 0.982 (inactive) | 1.02 (inactive) | 1.02 (inactive) | 1 (inactive) | 0.976 (inactive) |
| CC(COc1ccc(Oc2ccccc2)cc1)Oc1ccccn1 (centres undefined) | 1.06 | 0.987 | 1.01 | 0.945 | 1.02 (inactive) | 1.02 (inactive) | 1.06 (inactive) | 1.01 (inactive) | 1.03 (inactive) | 1.02 (inactive) | 1.02 (inactive) | 1.08 (inactive) |
| C[N+]1([O-])[C@@H]2C[C@@H](OC(=O)[C@H](CO)c3ccccc3)C[C@H]1[C@@H]1O[C@@H]12 (some centres undefined) [Scopolamin-N-oxide hydrobromide] | 1.05 | 1.03 | 1.01 | 0.938 | 0.988 (inactive) | 1.01 (inactive) | 1.13 (inactive) | 1 (inactive) | 0.931 (inactive) | 0.991 (inactive) | 1.01 (inactive) | 1.13 (inactive) |
| Oc1ccccc1-c1ccccc1 | 1 | 1.12 | 0.949 | 1.21 | 0.959 (inactive) | 0.993 (inactive) | 0.973 (inactive) | 0.955 (inactive) | 0.993 (inactive) | 1.01 (inactive) | 0.998 (inactive) | 0.965 (inactive) |
| O=C(NCNC(=O)NC1C(=O)NC(=O)N1CO)NC1C(=O)NC(=O)N1CO (centres undefined) [Imidurea] | 1.05 | 1.06 | 0.987 | 1.19 | 1.02 (inactive) | 0.998 (inactive) | 1.01 (inactive) | 1.01 (inactive) | 1 (inactive) | 1 (inactive) | 0.994 (inactive) | 1 (inactive) |
| OCC(O)CCl (racemic) | 0.938 | 1.02 | 0.97 | 0.97 | 1.01 (inactive) | 1.11 (inactive) | 1.08 (inactive) | 0.975 (inactive) | 0.959 (inactive) | 0.891 (inactive) | 1 (inactive) | 1.18 (inactive) |
| CC(C)(C)C(O)C(Oc1ccc(Cl)cc1)n1cncn1 (centres undefined) | 0.989 | 1.11 | 0.994 | 0.928 | 0.993 (inactive) | 0.962 (inactive) | 0.998 (inactive) | 1.08 (inactive) | 0.999 (inactive) | 0.937 (inactive) | 1 (inactive) | 0.975 (inactive) |
| CNC(=O)Oc1ccc2c(c1)[C@]1(C)CCN(C)[C@@H]1N2C [Eserine hemisulfate salt] | 1.02 | 1.06 | 0.988 | 1.05 | 1.04 (inactive) | 1.02 (inactive) | 1.03 (inactive) | 1.06 (inactive) | 0.996 (inactive) | 0.999 (inactive) | 0.975 (inactive) | 1.05 (inactive) |
| CN1C(=O)COc2c(C(=O)NC3CN4CCC3CC4)cc(Cl)cc21 (centres undefined) [Azasetron hydrochloride] | 0.734 | 0.55 | 0.585 | 0.0388 | 1.03 (inactive) | 0.992 (inactive) | 1.02 (inactive) | 0.507 (inactive) | 0.996 (inactive) | 0.512 (inactive) | 0.982 (inactive) | 0.986 (inactive) |
| CC(=NC#N)N(C)Cc1ccc(Cl)nc1 | 0.969 | 0.971 | 0.989 | 1.13 | 1.02 (inactive) | 0.985 (inactive) | 1.02 (inactive) | 1.02 (inactive) | 0.979 (inactive) | 1.01 (inactive) | 0.992 (inactive) | 1.05 (inactive) |
| C[N+]12CCC(CC1)C(OC(=O)C(O)(c1ccccc1)c1ccccc1)C2 (centres undefined) [Clidinium bromide] | 1.02 | 1.04 | 1.07 | 1 | 0.975 (inactive) | 0.952 (inactive) | 1.03 (inactive) | 0.957 (inactive) | 0.981 (inactive) | 1 (inactive) | 1 (inactive) | 1.02 (inactive) |
| N#Cc1c(Cl)c(Cl)c(Cl)c(C#N)c1Cl | 0.937 | 1.02 | 0.925 | 0.962 | 1.03 (inactive) | 0.995 (inactive) | 0.853 (inactive) | 1 (inactive) | 0.995 (inactive) | 1.08 (inactive) | 0.991 (inactive) | 0.804 (inactive) |
| CC[C@@H](CO)NC(=O)[C@@H]1C=C2c3cccc4[nH]cc(c34)C[C@H]2N(C)C1 [Methylergometrine maleate] | 1.08 | 1.03 | 1 | 1.11 | 1.03 (inactive) | 1.03 (inactive) | 1.02 (inactive) | 0.965 (inactive) | 1.01 (inactive) | 0.996 (inactive) | 1 (inactive) | 1.02 (inactive) |
| CC[C@H](C)[C@H]1O[C@]2(C=C[C@@H]1C)C[C@@H]1C[C@@H](C/C=C(\C)[C@@H](O[C@H]3C[C@H](OC)[C@@H](O[C@H]4C[C@H](OC)[C@@H](O)[C@H](C)O4)[C@H](C)O3)[C@@H](C)/C=C/C=C3\CO[C@@H]4[C@H](O)C(C)=C[C@@H](C(=O)O1)[C@]34O)O2.CO[C@H]1C[C@H](O[C@H]2[C@H](C)O[C@@H](O[C@@H]3/C(C)=C/C[C@@H]4C[C@@H](C[C@]5(C=C[C@H](C)[C@@H](C(C)C)O5)O4)OC(=O)[C@@H]4C=C(C)[C@@H](O)[C@H]5OC/C(=C\C=C\[C@@H]3C)[C@]54O)C[C@@H]2OC)O[C@@H](C)[C@@H]1O | 1.09 | 1.01 | 1.05 | 1.05 | 0.985 (inactive) | 0.855 (inactive) | 0.906 (inactive) | 0.989 (inactive) | 0.99 (inactive) | 0.968 (inactive) | 0.996 (inactive) | 0.885 (inactive) |
